PubChem BioAssay
Activity calls are given as the source filed them.

Legend:
[1] = test system: Plasmodium falciparum Sir2 (PF13_0152, Sir2A); assay: Plasmodium falciparum Sir2A binding compounds – biochemical, small-molecule microarray, 635 nm fluorescence, primary screen (AID 1098); settings: fluorescence 635 nm, higher = more signal;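 note: score merges spot fluorescence intensity with its signal-to-noise ratio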
[2] = probe aDKK1 binding to arrayed compounds – biochemical, biotinylated probe, 635/667 nm fluorescence, primary screen (AID 1099); settings: small-molecule microarray, higher = more signal;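 note: score merges 667nm spot fluorescence with signal to noise across triplicate slides; reference of the scale not given here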
[3] = probe aCHRDL2 binding to arrayed compounds – biochemical, biotinylated probe, 635/667 nm fluorescence, primary screen (AID 1100); settings: small-molecule microarray, higher = more signal
[4] = change in splice reporter luminescence, either direction, cell-based, HEK293, spliceosome inhibition project, primary screen (AID 1101); settings: HEK293 splicing luciferase reporter, 24 h, higher = more signal, called active from +8 up or from −8 down;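 note: HEK293 cells carrying a splicing-competent luciferase reporter gene; test concentration not given here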
[5] = molecular target: Fibroblast growth factor 10 (Homo sapiens) (UniProt O15520); assay: compounds binding fibroblast growth factor 10 – biochemical, small-molecule microarray, 635 nm fluorescence, primary screen (AID 1102); settings: FGF10 binding, fluorescence 635 nm, higher = more signal
[6] = test system: glycogen synthase kinase-3 (GSK3A per assay name; protocol says GSK3B); assay: compounds binding glycogen synthase kinase-3 – biochemical, small-molecule microarray, 635 nm fluorescence, GSK3A, primary screen (AID 1103); settings: fluorescence 635 nm, higher = more signal; note: the record names both GSK3A and GSK3B
[7] = molecular target: Epidermal growth factor receptor (Homo sapiens) (UniProt P00533); assay: compounds binding epidermal growth factor receptor – biochemical, small-molecule microarray, 635 nm fluorescence, primary screen (AID 1104); settings: EGFR binding, higher = more signal;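 note: score merges 667 nm emission intensity with spot signal to noise over triplicate slides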
[8] = molecular target: Follistatin-related protein 3 (Homo sapiens) (UniProt O95633); assay: compounds binding follistatin-related protein 3 – biochemical, small-molecule microarray, 635 nm fluorescence, primary screen (AID 1105); settings: FSTL3 binding, higher = more signal;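 note: score merges emission near 667 nm and signal to noise per printed spot across three slides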
[9] = molecular target: Dickkopf-related protein 1 (Homo sapiens) (UniProt O94907); assay: small molecules binding DKK1 protein – biochemical, small-molecule microarray, 635 nm fluorescence scan, primary screen (AID 1106); settings: higher = more signal;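 note: score merges emission near 667 nm with signal to noise over three replicate slides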
[10] = test system: Inhibin beta A chain (activin A); assay: small molecules binding activin A – biochemical, small-molecule microarray, 635 nm fluorescence scan, primary screen (AID 1107); settings: INHBA, higher = more signal;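 note: mouse activin A protein probed at 4.33 µg/mL on printed slides; score merges bound-protein fluorescence near 667 nm with spot signal-to-noise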

Sequence of Dickkopf-related protein 1 (Homo sapiens) (O94907 whole entry, looked up): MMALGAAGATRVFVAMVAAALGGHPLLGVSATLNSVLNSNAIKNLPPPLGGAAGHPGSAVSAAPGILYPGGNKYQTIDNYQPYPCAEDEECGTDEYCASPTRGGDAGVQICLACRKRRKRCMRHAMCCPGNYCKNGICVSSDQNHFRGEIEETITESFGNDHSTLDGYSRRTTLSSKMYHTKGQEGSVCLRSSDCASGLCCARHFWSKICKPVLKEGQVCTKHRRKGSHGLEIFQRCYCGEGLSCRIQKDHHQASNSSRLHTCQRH
Sequence of Follistatin-related protein 3 (Homo sapiens) (O95633 whole entry, looked up): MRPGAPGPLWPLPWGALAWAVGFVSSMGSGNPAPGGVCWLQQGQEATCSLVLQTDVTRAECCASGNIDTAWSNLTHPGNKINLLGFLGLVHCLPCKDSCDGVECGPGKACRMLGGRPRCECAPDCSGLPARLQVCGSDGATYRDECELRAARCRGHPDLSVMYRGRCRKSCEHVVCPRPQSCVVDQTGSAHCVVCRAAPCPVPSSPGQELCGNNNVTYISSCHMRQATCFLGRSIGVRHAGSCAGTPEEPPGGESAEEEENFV
Sequence of Epidermal growth factor receptor (Homo sapiens) (P00533 whole entry, looked up): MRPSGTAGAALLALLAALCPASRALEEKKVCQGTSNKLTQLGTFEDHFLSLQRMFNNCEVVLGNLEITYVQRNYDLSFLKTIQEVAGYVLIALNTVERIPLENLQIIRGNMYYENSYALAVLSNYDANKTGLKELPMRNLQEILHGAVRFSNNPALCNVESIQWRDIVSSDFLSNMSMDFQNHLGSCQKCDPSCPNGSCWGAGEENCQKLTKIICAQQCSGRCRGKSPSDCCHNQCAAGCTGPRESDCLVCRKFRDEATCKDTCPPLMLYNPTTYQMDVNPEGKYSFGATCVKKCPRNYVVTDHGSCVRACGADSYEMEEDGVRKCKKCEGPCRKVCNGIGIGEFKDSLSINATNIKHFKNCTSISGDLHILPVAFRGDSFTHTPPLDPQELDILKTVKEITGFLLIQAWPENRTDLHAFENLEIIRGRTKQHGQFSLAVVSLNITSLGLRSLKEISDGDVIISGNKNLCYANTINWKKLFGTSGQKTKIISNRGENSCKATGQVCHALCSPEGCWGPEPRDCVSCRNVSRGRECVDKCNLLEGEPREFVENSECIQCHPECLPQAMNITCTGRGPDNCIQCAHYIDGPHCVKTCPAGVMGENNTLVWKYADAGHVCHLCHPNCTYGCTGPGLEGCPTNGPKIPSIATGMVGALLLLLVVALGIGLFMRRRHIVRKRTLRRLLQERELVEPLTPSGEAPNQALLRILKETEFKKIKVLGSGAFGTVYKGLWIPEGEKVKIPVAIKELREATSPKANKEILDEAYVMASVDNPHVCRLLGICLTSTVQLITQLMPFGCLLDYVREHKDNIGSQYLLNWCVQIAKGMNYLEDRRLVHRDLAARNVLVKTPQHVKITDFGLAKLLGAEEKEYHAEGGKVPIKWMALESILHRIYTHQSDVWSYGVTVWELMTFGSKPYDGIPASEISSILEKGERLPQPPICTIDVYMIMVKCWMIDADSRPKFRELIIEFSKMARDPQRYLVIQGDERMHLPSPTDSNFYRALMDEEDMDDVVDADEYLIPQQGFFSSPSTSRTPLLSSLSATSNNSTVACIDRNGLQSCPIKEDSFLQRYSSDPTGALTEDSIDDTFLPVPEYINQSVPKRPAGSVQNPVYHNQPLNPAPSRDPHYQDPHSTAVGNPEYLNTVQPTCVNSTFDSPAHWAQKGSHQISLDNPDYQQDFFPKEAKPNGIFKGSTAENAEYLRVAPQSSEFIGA
Sequence of Fibroblast growth factor 10 (Homo sapiens) (O15520 whole entry, looked up): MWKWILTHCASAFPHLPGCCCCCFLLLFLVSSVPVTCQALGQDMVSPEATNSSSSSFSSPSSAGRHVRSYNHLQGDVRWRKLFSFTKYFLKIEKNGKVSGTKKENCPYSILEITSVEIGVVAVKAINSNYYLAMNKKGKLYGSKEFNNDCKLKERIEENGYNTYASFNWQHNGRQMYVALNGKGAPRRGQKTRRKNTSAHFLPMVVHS

Row | SMILES | composite z-score [1] | composite z-score [2] | composite z-score [3] | z-score [4] | composite z-score [5] | composite z-score [6] | composite z-score [7] | composite z-score [8] | composite z-score [9] | composite z-score [10]
1 | NC(=O)NCC#Cc1ccc2c(c1)[C@]1(C(=O)N2)[C@H](C(=O)O)[C@H]2C(=O)O[C@H](c3ccccc3)[C@H](c3ccccc3)N2[C@@H]1c1ccccc1OCCO | 1.37 | 0.689 | 0.677 | -1.14 (inactive) | 0.991 | 0.558 | 0.363 | 1.01 | 0.351 | 1.4
2 | CC(C)C(O)C1C=CC2C(=O)N(C)C(=O)C2N1Nc1ccccc1 (stereo not given) | 0.778 | 1.36 | 0.598 | 1.01 (inactive) | 0.943 | 0.686 | -0.0756 | 0.439 | 0.4 | 0.742
3 | C=C(COC)/C(=C/C[C@@H](OC(=O)c1ccncc1)c1ccc(OCCO)cc1)c1cnc2ccccc2c1 | 0.212 | 0.0923 | -0.0001 | -0.275 (inactive) | 1.46 | 1.3 | 1.35 | 1.58 | 0.99 | 1.95
4 | O=C1NC(=O)C2C1C=CC(C(O)c1cc(C(F)(F)F)cc(C(F)(F)F)c1)N2Nc1ccc(Cl)cc1Cl (stereo not given) | 0.314 | 0.853 | 0.824 | 0.916 (inactive) | 0.336 | -0.514 | -0.66 | -0.0146 | -0.953 | 0.701
5 | CN1C(=O)C2C(C1=O)C1C=C(c3ccc(CO)cc3)C2C(c2cccs2)N1Cc1cccc(OC(F)(F)F)c1 (stereo not given) | 1.06 | 0.0564 | -0.137 | -0.243 (inactive) | 1.07 | 1.27 | 0.0302 | 1.17 | 0.483 | 0.614
6 | COC(=O)C[C@H]1O[C@]2(C(=O)N(C)c3ccccc32)[C@@H](C)[C@@H]1[Si](C)(C)c1ccc(C)cc1 | 0.486 | -0.276 | -0.203 | -0.283 (inactive) | 0.749 | 0.96 | 0.41 | 0.958 | 0.501 | 0.0223
7 | COC(=O)[C@@]1(Cc2ccc(F)cc2)[C@H]2c3cc(C(=O)N4CCCC4)n(CCF)c3C[C@H]2CN1C(=O)c1ccccc1 | 1.62 | 1.98 | 1.02 | -1.72 (inactive) | 0.876 | 0.306 | -0.0069 | 0.418 | 0.555 | 1.03
8 | CN(C)CCCNC(=O)[C@@H]1c2ccccc2C(=O)N(CC23CC4CC(CC(C4)C2)C3)[C@H]1c1ccc(CO)cc1 | 1.15 | -0.46 | 0.296 | -0.751 (inactive) | 1.17 | 0.98 | 0.425 | 1.15 | 0.872 | -0.111
9 | CC(C)CN1C(=O)[C@@]2(c3ccc([N+](=O)[O-])cc3)CC(=O)N(CC34CC5CC(CC(C5)C3)C4)[C@@H]2c2ccc(CO)cc21 | 0.984 | 0.185 | 0.807 | -0.668 (inactive) | -1.02 | -0.853 | -1.72 | -1.09 | -1.48 | 0.2
10 | COc1ccc([Si](C)(C)[C@H]2[C@H](CCn3cc(CCO)nn3)O[C@@]3(C(=O)N(Cc4ccc(N5C(=O)c6cccc7cccc5c67)cc4)c4ccccc43)[C@@H]2C)cc1 | 0.96 | -0.145 | -0.564 | -2.8 (inactive) | 0.916 | 0.682 | 0.567 | 1.3 | 0.652 | 0.281
11 | CCCC[C@@H]1C[C@H]1[C@@H](NC(=O)c1cccnc1)c1ccc(-c2ccccc2)cc1 | 0.0651 | -0.161 | 0.993 | -4.22 (inactive) | -1.19 | -1.2 | -1.46 | -1.01 | -1.44 | 0.936
12 | COCCOC(=O)N1C(=O)[C@@]2(c3ccccc31)[C@H](C(=O)N1CCN(c3ncccn3)CC1)[C@H]1C(=O)O[C@H](c3ccccc3)[C@H](c3ccccc3)N1[C@@H]2c1ccc(OCCO)cc1 | 1.02 | 0.657 | 0.422 | -0.471 (inactive) | 1.24 | 0.402 | 1 | 1.03 | 0.286 | 0.252
13 | [N-]=[N+]=NCc1ccccc1C[C@@]1(C(=O)NCCN2CCOCC2)N=C(c2ccc(OCCCO)cc2)O[C@@H]1c1ccccc1N=[N+]=[N-] | 1.15 | 0.75 | 0.45 | -1.7 (inactive) | 0.778 | 1.08 | 0.283 | 0.325 | -0.194 | 0.822
14 | Cc1ccc(S[C@]2(C(=O)NC(C)C)CC(=O)N(Cc3ccccc3C(F)(F)F)[C@@H]2c2ccc(CO)cc2I)cc1 | 1.29 | 0.386 | 1.09 | -1.42 (inactive) | -1.41 | -1.1 | -1.64 | -1.29 | -1.7 | 0.889
15 | COCC(=C=CC[C@H](O)c1ccc(OCCO)cc1)C[C@H](O)COCc1ccccc1 | 1.56 | -0.199 | -0.228 | -1.11 (inactive) | 0.605 | 0.351 | 0.291 | 0.944 | 0.462 | 0.928
16 | COc1cc2c(cc1O)C(C)N(Cc1cc3c(cc1Br)OCO3)CC2 (stereo not given) | 1 | 0.623 | 0.749 | -0.363 (inactive) | -0.0175 | -1.11 | -0.277 | -0.475 | -0.165 | 0.561
17 | O=C1C[C@@](C(=O)NCC(F)(F)F)(c2ccc([N+](=O)[O-])cc2)[C@@H](c2ccc(CO)cc2)N1C1CCCCC1 | 1.65 | 0.74 | 0.843 | -0.684 (inactive) | 0.86 | 1.31 | 0.308 | 1.03 | 0.172 | 0.563
18 | C=CCC(OC(C)=O)[C@@H]1[C@@H](N(Cc2cc3ccccc3o2)C(=O)Cc2ccc(F)cc2)c2cc(OCCCO)ccc2N1C(=O)c1ccc2ccccc2n1 (stereo not given in full) | -0.278 | -0.106 | 0.394 | -0.509 (inactive) | -0.0436 | -0.497 | 0.112 | -0.255 | 0.0645 | 1.2
19 | NC(N)=NCc1cn(CCc2c[nH]c3ccccc23)nn1 | 0.689 | 0.0191 | -0.865 | -0.443 (inactive) | 0.479 | 1.18 | 0.699 | 1.12 | 1.6 | 0.307
20 | O=C1O[C@@H](c2ccccc2)[C@@H](c2ccccc2)N2[C@@H](c3ccccc3OCCO)[C@]3(C(=O)Nc4ccc(C#CC5=CCCCC5)cc43)[C@@H](C(=O)NC[C@H](O)c3ccccc3)[C@H]12 | 1.3 | -0.108 | -0.149 | -1.13 (inactive) | 0.717 | 1.3 | 0.496 | 1.22 | 0.352 | 0.623
21 | CC(C)N1C(=O)[C@@]2(c3ccc([N+](=O)[O-])cc3)CC(=O)N(C3CCCCC3)[C@@H]2c2ccc(CO)cc21 | 0.29 | -0.227 | -0.173 | 0.403 (inactive) | 0.269 | 0.172 | -0.137 | 0.656 | 0.501 | 0.859
22 | C=CCOC(=O)[C@H]1[C@@H]2C(=O)O[C@@H](c3ccccc3)[C@@H](c3ccccc3)N2[C@@H](c2ccc(OCCOC(=O)[C@H]3C[C@H]4C(=O)N[C@@H](CCCC[N+](C)(C)C)C(=O)N4[C@H]3c3cccc(OCCO)c3)cc2)[C@]12C(=O)Nc1ccc(I)cc12 | 1.1 | -0.179 | -0.0243 | 0.997 (inactive) | 0.809 | 0.701 | 0.335 | 0.376 | 0.763 | 0.111
23 | C=C(C(=O)CC[C@H](OC(=O)c1cccnc1)c1ccc(CO)o1)C(C)C | 1.08 | 0.0114 | -0.239 | 0.586 (inactive) | 0.866 | 0.836 | 0.0193 | 0.406 | 0.603 | 0.935
24 | Cc1ccc(S[C@]2(C(=O)NCc3ccccc3)CC(=O)N(C(C)C)[C@@H]2c2ccc(CO)cc2I)cc1 | 0.169 | 0.378 | 1.16 | 0.0407 (inactive) | -0.991 | -0.687 | -0.474 | -1.04 | -1.67 | 0.929
25 | CCCCN1CC=CC23O[C@@H]4C=CCOC(=O)[C@@H]4[C@H]2C(=O)N(C(C)CO)[C@@H]3C1=O (stereo not given in full) | 1.1 | 0.198 | 0.774 | 0.408 (inactive) | -0.291 | -1.44 | -1.21 | -1.22 | -1.14 | 0.286
26 | C=CCN1C(=O)[C@]2(CC=C)N=C(c3ccc(OCCCO)cc3)O[C@@H]2c2ccccc21 | 1.08 | 0.945 | 1.1 | -0.436 (inactive) | 0.506 | 0.777 | 0.925 | 1.18 | 0.95 | 1.38
27 | Cc1ccc(S[C@]2(C(=O)NC3CC3)CC(=O)N(Cc3ccccc3Cl)[C@@H]2c2ccc(CO)cc2I)cc1 | 1.35 | 0.633 | 0.873 | -0.447 (inactive) | 1.4 | 1.27 | -0.172 | 0.41 | 0.122 | 1.03
